Shown are actives, neighbours in structure and some others; about 7.3% of the full set was active somewhere.
NPC1 prom act: NPC1 promoter activation. 320,000 compounds, 2.4% hits. Huh7 NPC1 promoter luciferase reporter, 24 h. Potency, µM (doses to about 9.22 µM), inactives show at the highest dose activation, hits mostly activators; further: % of control where 0% means no effect; nearly all actives have a fitted effect of over 60% in size
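Huh7 reporter cells (NPC1 promoter driving luciferase) are dosed with compound for 24 h at 37 °C, 5% CO2; luciferase detection reagent is then added and luminescence measured after 10 min at ambient temperature.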
SMN2 splice enh: increases expression of the SMN2 splice variant; HEK293 SMN2-luciferase splicing reporter, luminescence, 30-36 h; Potency, µM (series often up to 46.1 µM), for the others: at the top dose activity change, positive = activation, actives largely listed as activators; 210,000 compounds, 2.8% hits; AID 1458; further: % of control where 0% means no effect; nearly all actives have a fitted effect of over 55% in size
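HEK293 cells carry an SMN2 […]–luciferase reporter in which exon 7 inclusion puts luciferase in frame. Cells were plated 10-12 h before compound addition, then incubated 30-36 h at 37C. ONE-Glo luminescence was read; sodium butyrate at 4.5 mM final served as control.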
KinaseGlo FLuc: counter-screen: inhibitors of Kinase-Glo firefly luciferase; AID 1379; Q27757; Kinase-Glo luciferase, ATP luminescence, 8 min; 200,000 compounds, 0.28% hits; Potency, µM (titrated, usually from 38.3 µM), for the others: at the top dose activity change, negative = inhibition, actives largely listed as inhibitors; further: on the % scale 0 is the no-effect control and ±100 the full control effect; nearly all actives have a fitted effect of over 60% in size
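Luminescence was the read-out, taken after 8-minute incubation at ambient temperature. Luciferase turned over luciferin with 10 uM ATP in imidazole pH 7.2 buffer containing KCl, MgCl2, Tween 20 and BSA.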
FLuc counter: firefly luciferase modulation, counter-screen for miR-21 project; P08659; purified FLuc, Km substrates, luminescence inhibition; Potency, µM (titrated, usually from 57.5 µM), for inactives: top-dose activity change, negative = inhibition, actives largely listed as inhibitors; 360,000 compounds, 6.9% hits; AID 588342;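 further: plate controls were vehicle for no effect and reference inhibitor for full effect; nearly all actives have a fitted effect of over 55% in size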
Target sequence (P08659 whole entry, looked up): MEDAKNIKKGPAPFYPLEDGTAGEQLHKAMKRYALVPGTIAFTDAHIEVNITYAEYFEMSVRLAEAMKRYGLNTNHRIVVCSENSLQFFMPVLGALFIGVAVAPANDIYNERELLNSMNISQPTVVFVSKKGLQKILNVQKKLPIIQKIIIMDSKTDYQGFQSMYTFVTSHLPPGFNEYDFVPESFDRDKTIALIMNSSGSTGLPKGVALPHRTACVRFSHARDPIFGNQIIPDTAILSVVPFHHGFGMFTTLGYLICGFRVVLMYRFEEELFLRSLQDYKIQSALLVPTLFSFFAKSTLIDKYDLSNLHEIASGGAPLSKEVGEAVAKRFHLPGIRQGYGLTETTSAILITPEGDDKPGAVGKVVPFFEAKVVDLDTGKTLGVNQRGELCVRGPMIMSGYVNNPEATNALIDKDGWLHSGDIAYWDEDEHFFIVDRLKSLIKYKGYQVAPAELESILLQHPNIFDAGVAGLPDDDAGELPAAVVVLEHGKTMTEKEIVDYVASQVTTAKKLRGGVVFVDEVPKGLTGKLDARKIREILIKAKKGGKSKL
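Purified P. pyralis luciferase, 10 nM final, with Km-level 10 uM D-luciferin and 10 uM ATP in 50 mM Tris acetate pH 7.5, 10 mM Mg acetate, 0.01% Tween-20, 0.05% BSA; 6-point qHTS titration about 60 µM downward; luminescence read.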
Rab9 promoter act: activates the Rab9 promoter. Potency, µM (top dose mostly 9.22 µM), without a hit: at the highest dose activation, negative = inhibition, most hits filed as activators. 320,000 compounds, 2.8% hits. Huh7 Rab9 promoter-luciferase reporter, luminescence, 24 h; further: % of control where 0% means no effect; nearly all actives have a fitted effect of over 60% in size
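Stable Rab9-luc Huh7, 1500 cells/well, 2 h settle; cmpd in DMSO, 24 h, 37 °C/5% CO2; luciferase reagent 10 min RT; luminescence.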
The depositor's hits bear a star. The call rests on the fitted dose curve; in most records, active means well fitted curve in the direction sought with a large enough effect; inconclusive means small, poorly fitted or top-dose-only effect, or another doubt; inactive means no such curve, though single readings can be large; an effect the other way counts as inactive or inconclusive. Potency means the concentration at half of the fitted maximal effect.

`O=C(NCCO)c1ccc2c3n(nc2c1)-c1ccc(Cl)cc1CO3` gave NPC1 prom act 2µM*, FLuc counter 6µM* and Rab9 promoter act 3.5µM*.
Screening c1ccc(COc2ccc(OCCN3CCCC3)cc2)cc1 returned NPC1 prom act 23%, SMN2 splice enh -2%, KinaseGlo FLuc 1%, FLuc counter inconclusive and Rab9 promoter act 21%.
COc1ccc(/C=N\Nc2ccc([N+](=O)[O-])cc2)c(C(=O)O)c1OC was read as NPC1 prom act -3%, FLuc counter inconclusive and Rab9 promoter act -3%.
`CCCc1nn2c(=O)cc(COC(=O)c3cccc(NC(=O)c4cccs4)c3)nc2s1` gave FLuc counter 2%.
For CN(C)c1ccc(/C=N/NC(=O)CCCO)cc1 the results were NPC1 prom act 11%, SMN2 splice enh 13%, KinaseGlo FLuc -1%, FLuc counter -13% and Rab9 promoter act 16%.
Screening CC(C)(C)NC(=O)CSc1nc(-c2ccc(F)cc2)cs1 returned NPC1 prom act 3.5µM*, SMN2 splice enh 14µM*, KinaseGlo FLuc -5%, FLuc counter 6.7µM* and Rab9 promoter act 2µM*.
For COc1cccc(CNC(=O)Cn2cc3c(n2)-c2c(oc(C(=O)N4CCOCC4)c2C)CC3)c1 the results were FLuc counter 0%.
C=CCn1c(NCc2ccc(OC)cc2O)nc2ccccc21 was read as NPC1 prom act inconclusive, FLuc counter 19µM* and Rab9 promoter act inconclusive.
For N#Cc1c(NC(=O)c2nc3ncccn3n2)sc2c1CCCCC2 the results were NPC1 prom act 1.8µM*, SMN2 splice enh 7.9µM*, KinaseGlo FLuc -7%, FLuc counter 13µM* and Rab9 promoter act 4.5µM*.
For O=C(c1cc(-c2ccccn2)nc2ccc(Br)cc12)N1CCN(S(=O)(=O)c2ccccc2)CC1 the results were NPC1 prom act 0%, SMN2 splice enh 5%, KinaseGlo FLuc -2%, FLuc counter -6% and Rab9 promoter act 0%.
CC(C)c1ccc(C2NC(=O)c3ccccc3O2)cc1 (stereo not drawn) was read as NPC1 prom act 4%, FLuc counter 9.5µM* and Rab9 promoter act 15%.
`O=C(CCc1nc2ccccc2c(=O)[nH]1)Nc1nnc(SCc2ccccc2F)s1` gave NPC1 prom act 29%, FLuc counter 19µM* and Rab9 promoter act inconclusive.
Screening COCCn1c(C)cc(O)c(C(c2cccc(F)c2)N2CCN(c3ccccc3)CC2)c1=O (stereo not drawn) returned FLuc counter -7%.
For COc1ccccc1-c1nc(-c2cccc(C)c2)no1 the results were NPC1 prom act 0.32µM*, SMN2 splice enh 4.5µM*, KinaseGlo FLuc inconclusive, FLuc counter 1.2µM* and Rab9 promoter act 0.11µM*.
For CCOc1ccc(N2CC(c3nc(-c4cc(OC)c(OC)c(OC)c4)no3)CC2=O)cc1 (stereo not drawn) the results were FLuc counter 1%.
For CCc1ccc(N(CC)C(=O)Cn2cnc3sc(C)c(S(=O)(=O)N4CCN(c5ncccn5)CC4)c3c2=O)cc1 the results were SMN2 splice enh 6% and FLuc counter -2%.
`N/C(=N\OC(=O)c1ccccc1F)c1cccc([N+](=O)[O-])c1` gave NPC1 prom act 2.8µM*, FLuc counter 3.4µM* and Rab9 promoter act 2.8µM*.
`O=C(Nc1ccccc1Cl)c1sc2cccc(Cl)c2c1Cl` gave SMN2 splice enh -8% and FLuc counter inconclusive.
Screening CC(C)OC(=O)n1c(=S)oc2ccccc21 returned NPC1 prom act 12%, SMN2 splice enh -29%, KinaseGlo FLuc -2%, FLuc counter -8% and Rab9 promoter act 0%.
For Cc1cccc(CCNC(=O)Cn2ncc3c(=O)oc4ccccc4c32)c1 the results were SMN2 splice enh 25% and FLuc counter -1%.
`COCC(=O)Nc1sc2c(c1C(=O)OC)CCC(C)C2` (stereo not drawn) gave NPC1 prom act 1%, SMN2 splice enh 16%, KinaseGlo FLuc 2%, FLuc counter inconclusive and Rab9 promoter act 4%.
`COc1cccc(CNC(=O)c2oc3ccc4c(c3c2C)C(=O)CC(C)(C)O4)c1OC` gave SMN2 splice enh 6% and FLuc counter 3.4µM*.
